Experimental data reported in PubChem BioAssay (NCATS).
Records with an inconclusive call do not appear. The source made the active and inactive calls. Calls follow the shape of the dose curve; as a rule, active = well fitted inhibition curve with a large enough effect; inconclusive = small, poorly fitted or top-dose-only effect; inactive = flat fitted curve, though single readings scatter. *1 amine or outer side, *2 acyl side, *3 side chain or, on linkers, in order; H or OH if unused. Where a SMILES comes first, the peptide text is derived from it. Bridges are numbered along the chain shown (N, C = ends). [ ]: non-standard residue; d: D form. The star is where a group is joined. ξ: configuration not given here. X10 = NC1=NCCC(C(N[*:1])C(=O)[*:2])N1; ΔAla(3-NHCONH2) = NC(=O)NC=C(N)C(=O)O; ξβ3hOrn = NCCCC(N)CC(=O)*; Dap = NC[CH](N)C(=O)O

Legend:
[1] = system: CRL-7250; assay: Cytotoxic Profiling of Annotated Libraries Using Quantitative High-Throughput Screening (AID 1296008); conditions: Five cell lines viability, CellTiter-Glo ATP luminescence, 48-72 h; max response: stronger effect = lower value
Method in brief: (§1)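 Compounds were pin-transferred onto cells and incubated 48 or 72 hr at 37 degree Celsius, 95% humidity. CellTiter-Glo was added, plates sat 10 min at room temperature, then ATP-coupled luminescence was imaged as the viability read-out.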

[2] = system: HEK293; assay: as above; conditions: Five cell lines viability, CellTiter-Glo ATP luminescence, 48-72 h; max response: stronger effect = lower value
Method in brief: as §1

[3] = system: HaCat; assay: as above; conditions: Five cell lines viability, CellTiter-Glo ATP luminescence, 48-72 h; max response: stronger effect = lower value
Method in brief: as §1

[4] = system: NIH3T3; assay: as above; conditions: Five cell lines viability, CellTiter-Glo ATP luminescence, 48-72 h; max response: stronger effect = lower value
Method in brief: as §1

[5] = system: HEK293T; assay: qHTS assay to identify novel small-molecules to repurpose for Merkel cell carcinoma treatment (AID 1296009); conditions: MCC and control cell lines, CellTiter-Glo viability, 72 h; at 44.8 µM (top of the series) unless noted
Method in brief: (§2)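 qHTS format: cells treated with library compounds in DMSO across 8 (NPC) or 11 (MIPE) concentrations. Readout after 72 hr at 37 degree celsius was CellTiter-Glo luminescence.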

[6] = system: MCC-13; assay: as above; conditions: MCC and control cell lines, CellTiter-Glo viability, 72 h; series mostly up to 46 µM
Method in brief: as §2

[7] = system: MCC-26; assay: as above; conditions: MCC and control cell lines, CellTiter-Glo viability, 72 h; series mostly up to 46 µM
Method in brief: as §2
% is scaled to controls: 0 for no effect and ±100 for the full control effect; potency is read from the fitted curve at half-maximal effect.
Also: nearly all actives have a fitted effect of over 60% in size.

c1ccc2c(c1)CCc1ccccc1N2
inactive: outcome [1] | outcome [2] | max response [3] -8.39% | outcome [4] | outcome [5] | Potency [6] | Potency [7]

NCCCC(N)CC(=O)NCC1NC(=O)C(CO)NC(=O)C(N)CNC(=O)C(C2CCN=C(N)N2)NC(=O)C(=CNC(N)=O)NC1=O (stereo not drawn) (H-[Dap]S[Dap](ξβ3hOrn)[ΔAla(3-NHCONH2)][X10]; lactam 1-C; configuration not given here)
inactive: max response [1] -12.1% | max response [2] -7.39% | max response [3] -10.9% | max response [4] -5.75% | activity change, negative = cytotoxicity [6] 7.39% [at 0.597 µM] | activity change, negative = cytotoxicity [7] 12.9% [at 0.597 µM]

COc1cc(C(=O)OC(COCCC(C)C)CN2CCOCC2)cc(OC)c1OC (stereo not drawn)
inactive: max response [1] -2.39% | outcome [2] | max response [3] -1.64% | max response [4] 3.87% | outcome [5] | Potency [6] | Potency [7]

CCOc1ccccc1OCC1CNCCO1 (stereo not drawn)
inactive: max response [1] -6.41% | outcome [2] | max response [3] 0.667% | outcome [4] | outcome [5] | Potency [6] | Potency [7]

CC(=O)OC[C@H]1O[C@@H](OC(C)=O)[C@H](OC(C)=O)[C@@H]1OC(C)=O
inactive: max response [1] -4.36% | max response [2] 1.73% | max response [3] 2.57% | outcome [4] | Potency [6] | Potency [7]

CN1Cc2cc(C(=O)N3CCC(C4CCNCC4)CC3)ccc2NC(CC(=O)O)C1=O (stereo not drawn)
inactive: max response [1] 0.285% | max response [2] -6.55% | max response [3] -7.2% | max response [4] -2.76% | Potency [6] | Potency [7]

CCOC(=O)O[C@]1(C(=O)OCCl)CC[C@H]2[C@@H]3CCC4=CC(=O)C=C[C@]4(C)[C@H]3[C@@H](O)C[C@@]21C
inactive: outcome [1] | outcome [2] | max response [3] -4.73% | outcome [4] | outcome [5] | Potency [6] | Potency [7]

O=C(O)Cn1cnnn1
inactive: max response [1] -0.376% | outcome [2] | max response [3] 1.64% | max response [4] -2.11% | outcome [5] | Potency [6] | Potency [7]

O=C(O)CCC(=O)OC[C@@H](NC(=O)C(Cl)Cl)[C@H](O)c1ccc([N+](=O)[O-])cc1
inactive: max response [1] -4.73% | max response [2] -21.8% | max response [3] 0.154% | max response [4] -0.147% | Potency [6] | Potency [7]

C#CC(C)(CC)OC(=O)c1ccccc1C(=O)O (stereo not drawn)
inactive: max response [1] -9.5% | max response [2] 4.2% | max response [3] -2.23% | outcome [4] | Potency [6] | Potency [7]

Nc1ccc(C(=O)N2CC3CC(CN(Cc4ccccc4)C3)C2)cc1
inactive: max response [1] -9.41% | outcome [2] | max response [3] 3.27% | outcome [4] | outcome [5] | Potency [6] | Potency [7]

OCc1cccnc1
inactive: max response [1] -0.394% | max response [2] -2.02% | max response [3] 3.51% | outcome [4] | Potency [6]

N#Cc1cc(NC(=O)C(=O)O)c(Cl)c(NC(=O)C(=O)O)c1
inactive: outcome [1] | max response [2] -3.47% | max response [3] -3.53% | max response [4] -0.466% | Potency [6] | Potency [7]

CC[C@@]1(O)C(=O)OCc2c1cc1n(c2=O)Cc2c-1nc1ccccc1c2/C=N/OC(C)(C)C
active: Potency [1] 1190 nM | Potency [2] 21.1 nM | Potency [3] 42.2 nM | Potency [4] 266 nM | Potency [6] 84.1 nM

O=C1NC(c2ccccc2)(c2ccccc2)C(=O)N1COP(=O)(O)O
inactive: outcome [1] | outcome [2] | max response [3] -3.47% | outcome [4] | outcome [5] | Potency [6] | Potency [7]

CC(C)C(=O)OCc1cccc(OC(=O)[C@@H]2N3C(=O)[C@@H](NC(=O)Cc4ccccc4)[C@H]3SC2(C)C)c1
inactive: outcome [1] | outcome [2] | max response [3] -11.1% | max response [4] 4.46% | outcome [5] | Potency [6] | Potency [7]

O=C(CS(=O)Cc1ccco1)NC/C=C\COc1cc(CN2CCCCC2)ccn1 (stereo not drawn)
inactive: max response [1] -3.38% | max response [2] 0.0112% | max response [3] -5.87% | max response [4] -2.51% | Potency [6]

CC(C)C(=O)Nc1cccc(C2CN3CCSC3=N2)c1 (stereo not drawn)
inactive: max response [1] -9.12% | max response [2] -1.66% | max response [3] -7.7% | max response [4] -0.0334% | Potency [6]

CCC(=O)O[C@H]1[C@H](O[C@@H]2[C@@H](C)[C@H](O[C@H]3C[C@@](C)(OC)[C@@H](O)[C@H](C)O3)[C@@H](C)C(=O)O[C@H](CC)[C@@](C)(O)[C@H](O)[C@@H](C)C(=O)[C@H](C)C[C@@]2(C)O)O[C@H](C)C[C@@H]1N(C)C
inactive: max response [1] 0.377% | outcome [2] | max response [3] 0.29% | max response [4] 1.01% | outcome [5] | Potency [6] | Potency [7]

O=C(O)Cn1c(=O)n(Cc2ccc(Br)cc2F)c(=O)c2ccc(Cl)cc21
inactive: outcome [1] | outcome [2] | max response [3] 0.662% | outcome [4] | outcome [5] | Potency [6] | Potency [7]

Nc1nc(=O)n([C@@H]2O[C@H](CO)[C@@H](O)[C@@H]2F)cc1I
inactive: max response [1] -26.4% | outcome [2] | max response [3] 3.07% | max response [4] -21.4% | outcome [5] | Potency [7]

COc1cc(S(N)(=O)=O)cc(C(=O)O)c1OC
inactive: max response [1] 3.62% | max response [2] -2.74% | max response [3] 2% | outcome [4] | Potency [6]

OC1(c2ccccc2)CCNCC1
inactive: max response [1] 0.914% | max response [2] 1.58% | max response [3] -1.01% | outcome [4] | Potency [6]

Cn1c(=O)c2c(ncn2CC(=O)O)n(C)c1=O
inactive: max response [1] -0.788% | max response [2] -8.26% | max response [3] -42.3% | outcome [4] | Potency [6]

NC(=O)NC1N=C([O][Al])NC1=O (stereo not drawn)
inactive: outcome [1] | outcome [2] | max response [3] 3.4% | max response [4] 1.11% | outcome [5] | Potency [6] | Potency [7]

Cc1cc2nc3ccc(=[N+](C)C)cc-3sc2cc1N
active: Potency [1] 9440 nM | Potency [2] 422 nM | Potency [3] 6680 nM | Potency [4] 10600 nM | Potency [6] 2990 nM | Potency [7] 11900 nM

Cc1sccc1Br
inactive: max response [1] -9.55% | max response [2] -4.49% | max response [3] 1.43% | max response [4] -2.8% | Potency [6]

Cc1[nH]cnc1-c1ccc(Cl)cc1
inactive: outcome [1] | outcome [2] | max response [3] -6.75% | outcome [4] | outcome [5] | Potency [6] | Potency [7]

CCS(=O)(=O)c1ccc(OC)c(C(=O)OC)c1
inactive: max response [1] 0.361% | outcome [2] | max response [3] 4.82% | outcome [4] | outcome [5] | Potency [6] | Potency [7]

O=c1[nH]c(=O)n([C@H]2O[C@H](CO)[C@@H](O)[C@@H]2O)cc1/C=C\Br
inactive: max response [1] -8.24% | outcome [2] | max response [3] 4.03% | max response [4] -0.191% | outcome [5] | Potency [6] | Potency [7]

OC(CCCN1CCCCC1)(c1ccccc1)c1ccccc1
inactive: max response [1] -11.1% | max response [2] -39.9% | max response [3] -16% | max response [4] -14.5% | Potency [6]

C[C@H]1C[C@H](O)c2ccsc2S1(=O)=O
inactive: max response [1] -0.46% | max response [2] 3.47% | max response [3] 2.62% | max response [4] 1.66% | Potency [6] | Potency [7]

CCCCOC(=O)CCCCCCCCC(=O)OCCCC
inactive: max response [1] 0.0544% | max response [2] 1.21% | max response [3] -1.87% | outcome [4] | Potency [6] | Potency [7]

O=C(O)CCCC[C@@H]1SC[C@@H]2NC(=O)N[C@@H]21
inactive: outcome [1] | max response [2] -6.79% | max response [3] 4.46% | max response [4] 1.46% | Potency [6] | Potency [7]

NC(=O)NS(=O)(=O)c1ccc(Cl)cc1
inactive: outcome [1] | max response [2] -19.3% | max response [3] 0.84% | max response [4] -2.72% | Potency [6] | Potency [7]

CC(=O)N(CC(=O)N(C)C)c1ccccc1
inactive: max response [1] -29.6% | max response [2] -63.5% | max response [3] -4.61% | max response [4] 1.94% | Potency [6] | Potency [7]

CCCOc1ccc2c(c1)CC[C@@H]1[C@@H]2CC[C@]2(C)C(OC)CC[C@@H]12 (stereo partly drawn)
inactive: max response [1] -5.35% | max response [2] -6.37% | max response [3] 2.29% | max response [4] 0.167% | Potency [6] | Potency [7]

CC(=O)N[C@@H](CO)C(=O)N[C@@H](CC(=O)O)C(=O)N[C@@H](CCCCN)C(=O)N1CCC[C@H]1C(=O)O (Ac-SDKP-OH)
inactive: max response [1] 3.47% | max response [2] 0.0413% | max response [3] -26.1% | max response [4] -0.894% | Potency [6] | Potency [7]
